Results: PubChem BioAssay (Tox21)
Inconclusive results are not listed. A number with no mark means an inactive call. The source made the active and inactive calls. The call rests on the fitted dose curve; in most records, active means well fitted cell-killing curve with a large enough effect in the repeat runs; inconclusive means weak or mixed curves; inactive means flat fitted curve, though single readings scatter.

test: qHTS assay to identify small molecule antagonists of the TGF-beta/Smad signaling pathway - cell viability counter screen (AID 1346824); details: SBE-bla HEK293T viability, CellTiter-Glo luminescence; series mostly up to 76.8 µM; further: nearly all actives have a fitted effect of over 50% in size
Description: U.S. Tox21 Program National Center for Advancing Translational Sciences [NCATS] NIH Chemical Genomics Center [NCGC] U.S. Environmental Protection Agency [EPA] National Institutes of Environmental Health Sciences [NIEHS] National Toxicology Program [NTP] U.S. Food and Drug Administration [FDA] Tox21 Assay Overview: Transforming growth factor beta (TGF-beta) superfamily consists of a large number of structurally related dimeric proteins that act as hormones or local mediators in regulating a wide range of biological functions. This superfamily includes TGF-betas themselves, the bone morphogenetic proteins (BMPs) and the activins. These ligands induce oligomerization of serine/threonine receptor kinases and phosphorylate the cytoplasmic signaling molecules of Smad protein family. CellSensor SBE-bla HEK 293T cell line (Life Technologies, Carlsbad, CA), responsive to TGF-beta was used to screen Tox21 10K compound library for identification of agonists/antagonists of the Smad signaling pathway. This cell line contains a beta-lactamase reporter gene under control of the Smad binding element (SBE) stably integrated into HEK 293T cells. Also cytotoxicity of the compounds was tested in parallel by measuring the cell viability using CellTiter-Glo assay system in the same wells.
Tox21 Assay Protocol Summary: SBE-bla HEK 293T cells were dispensed at 4,000/well in 5 uL of assay medium into black wall/clear-bottom 1536-well plates using a Multidrop Combi (ThermoFisher Scientific, Waltham, MA) dispenser. After the assay plates were incubated at 37 C and 5% CO2 for an overnight, 23 nL of compounds dissolved in DMSO, positive controls or DMSO only was transferred to the assay plate by a Pintool station (Kalypsys, San Diego, CA). Compound transfer was followed by the addition of 1 uL of 0.25 ng/mL TGF-beta1 or assay buffer using two separate tips of Flying Reagent Dispenser (FRD, Aurora Discovery, San Diego, CA). The assay plates were incubated at 37 C and 5% CO2 for 5 hr. One uL of LiveBLAzer B/G FRET substrate (Life Technologies) was added using a Flying Reagent Dispenser (FRD, Aurora Discovery, San Diego, CA) and the plates were incubated at room temperature for 2 hr. Fluorescence intensity (405 nm excitation, 460 nm and 530 nm emissions) was measured using an Envision plate reader (PerkinElmer, Shelton, CT). For cytotoxicity read, 4 uL of CellTiter-Glo reagent (Promega Corporation, Madison, WI) was added to each well of the assay plates using FRD. After 30 min incubation at room temperature, the luminescence intensity was measured using ViewLux plate reader (PerkinElmer).
On the % scale 0 is the no-effect control and ±100 the full control effect.

SMILES	viability change, negative = cytotoxic	outcome
Cn1ccc2cc3c(cc21)CCN3C(=O)Nc1cccnc1	10.7% [at 15.8 µM]	–
C/C=C1\C(=O)C[C@H]2[C@@H]3CCC4=CC(=O)CC[C@]4(C)[C@H]3CC[C@]12C	–	inactive
CCCCCN(CCCCC)C(=O)C(CCC(=O)O)NC(=O)c1ccc(Cl)c(Cl)c1 (stereo not given)	–	inactive
CC(C)CCCCCCN	–	inactive
OCCN1C[C@H](O)[C@@H](O)[C@H](O)[C@H]1CO	–	inactive
CCCCC1CCCCC(=O)O1 (stereo not given)	–	inactive
CC(=O)OC(C)(C)C	–	inactive
CC(C)(C)N(CCO)CCO	–	inactive
CO[Si](OC)(OC)OC	–	inactive
Oc1ccc2c(c1)OC[C@@H](N1CCC(O)(c3ccc(F)cc3)CC1)[C@H]2O	–	inactive
C[C@H]1O[C@@H](n2cc(F)c(=O)[nH]c2=O)[C@H](O)[C@@H]1O	–	inactive
CCCC(C)C(=O)O (stereo not given)	–	inactive
N#CCN(CC#N)CCN(CC#N)CC#N	–	inactive
CCCCc1ccc(N)cc1	–	inactive
OC1OC[C@@H](O)[C@H](O)[C@H]1O (stereo not given in full)	–	inactive
CCCCCC[C@@H](CCC)C(=O)O	–	inactive
c1cc(CN2CCCCC2)cc(OCCCNc2nc3ccccc3s2)c1	–	inactive
C=CCOc1nc(OCC=C)nc(OCC=C)n1	–	inactive
Cc1cc(C)cc(OCC2CNC(=O)O2)c1 (stereo not given)	–	inactive
CCCCCCCCCCCCCCCCCCOCC(O)CO (stereo not given)	–	inactive

SMILES	viability change, negative = cytotoxic	outcome
COc1ccc(NC(C)=O)cc1	–	inactive
COC[C@H](c1ccc(C(F)(F)F)cc1)N1CCN(C2(C)CCN(C(=O)c3c(C)ncnc3C)CC2)C[C@H]1C	–	inactive
CC/C=C\C#N	–	inactive
CC(C)(O)c1ccccc1	–	inactive
CC(C)COC(=O)C(C)C	–	inactive
NC(=O)c1ncn([C@@H]2O[C@H](CO)[C@@H](O)[C@H]2O)c1O	–	inactive
C[C@H](O)C(=O)Nc1c(I)c(C(=O)NC(CO)CO)c(I)c(C(=O)NC(CO)CO)c1I	–	inactive
CCC(=O)/C=C/c1ccc(OC)cc1	–	inactive
O=Cc1ccccc1[N+](=O)[O-]	–	inactive
O=[N+]([O-])c1ccc(CCO)cc1	–	inactive
COc1cccc(OC)c1	–	inactive
COc1cc(C)cc(O)c1	–	inactive
Nc1ncnc2c1ncn2Cc1c(F)cccc1Cl	–	inactive
CCN1CCCC1CNC(=O)c1cc(S(N)(=O)=O)ccc1OC (stereo not given)	–	inactive
CCCCOCC(C)OCC(C)O (stereo not given)	–	inactive
CC/C=C\CCCCO	–	inactive
NCC[C@H](O)C(=O)N[C@@H]1C[C@H](N)[C@@H](O[C@H]2O[C@H](CN)[C@@H](O)[C@H](O)[C@H]2O)[C@H](O)[C@H]1O[C@H]1O[C@H](CO)[C@@H](O)[C@H](N)[C@H]1O	-7.43% [at 0.29 µM]	–
Nc1nc(F)nc2c1ncn2[C@@H]1O[C@H](CO)[C@@H](O)[C@@H]1O	–	inactive
NS(=O)(=O)c1cc(C2(O)NC(=O)c3ccccc32)ccc1Cl (stereo not given)	–	inactive
Cc1nc(-c2ccc(OCC(C)C)c(C#N)c2)sc1C(=O)O	–	inactive
